The record followed here is ChEMBL document CHEMBL1961873, “Compounds: GSK PKIS; Assays: Nanosyn kinase panel” (2012).

Assay [1] has as its target Tyrosine-protein kinase CSK (Homo sapiens) (UniProt P41240). Particulars: at 1 µM.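 Also: each value is an averaged inhibition reading.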
The target in assay [2] is T1, Discoidin domain-containing receptor 2 (Homo sapiens) (UniProt Q16832).
T1 sequence (whole entry): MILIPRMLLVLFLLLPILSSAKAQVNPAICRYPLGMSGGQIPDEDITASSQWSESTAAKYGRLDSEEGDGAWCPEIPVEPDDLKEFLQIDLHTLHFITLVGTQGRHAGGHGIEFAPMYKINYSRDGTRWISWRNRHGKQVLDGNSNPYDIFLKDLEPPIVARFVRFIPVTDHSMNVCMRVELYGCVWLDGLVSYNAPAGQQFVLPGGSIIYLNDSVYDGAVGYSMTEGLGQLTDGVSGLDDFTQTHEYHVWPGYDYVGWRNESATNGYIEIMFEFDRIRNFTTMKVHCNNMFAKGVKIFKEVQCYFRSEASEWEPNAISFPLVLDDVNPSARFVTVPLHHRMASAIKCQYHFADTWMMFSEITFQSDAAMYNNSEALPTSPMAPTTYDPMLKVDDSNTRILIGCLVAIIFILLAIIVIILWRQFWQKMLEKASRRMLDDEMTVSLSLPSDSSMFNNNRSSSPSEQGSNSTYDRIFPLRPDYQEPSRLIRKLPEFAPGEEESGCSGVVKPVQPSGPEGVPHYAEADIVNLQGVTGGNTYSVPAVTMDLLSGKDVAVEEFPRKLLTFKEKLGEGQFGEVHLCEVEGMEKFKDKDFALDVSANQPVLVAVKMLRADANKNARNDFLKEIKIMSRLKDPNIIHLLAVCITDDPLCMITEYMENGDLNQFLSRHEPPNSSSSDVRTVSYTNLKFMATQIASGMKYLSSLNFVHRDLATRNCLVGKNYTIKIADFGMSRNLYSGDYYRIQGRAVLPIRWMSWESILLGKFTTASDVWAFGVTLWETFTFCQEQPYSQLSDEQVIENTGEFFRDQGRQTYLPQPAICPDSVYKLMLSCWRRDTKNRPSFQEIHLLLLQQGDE
The note with it: at 0.1 µM.

Assay [3] addresses T1, Discoidin domain-containing receptor 2 (Homo sapiens). Particulars: at 1 µM.
Assay [4] addresses Epidermal growth factor receptor (Homo sapiens) (UniProt P00533). Particulars: at 0.1 µM.
Assay [5] shares this target. Particulars: at 1 µM.
The subject of assay [6] is Epidermal growth factor receptor (Homo sapiens), P00533 [L858R]. Particulars: at 0.1 µM.
For assay [7] the test system is unchanged. The note with it: at 1 µM.
The subject of assay [8] is Epidermal growth factor receptor (Homo sapiens), P00533 [L861Q]. The note with it: at 0.1 µM.
For assay [9] the test system is unchanged. Particulars: at 1 µM.
Assay [10] has as its system Epidermal growth factor receptor (Homo sapiens), P00533 [T790M]. The note with it: at 0.1 µM.

Tyrosine-protein kinase CSK (Homo sapiens), sequence (P41240 2-450 limits assumed): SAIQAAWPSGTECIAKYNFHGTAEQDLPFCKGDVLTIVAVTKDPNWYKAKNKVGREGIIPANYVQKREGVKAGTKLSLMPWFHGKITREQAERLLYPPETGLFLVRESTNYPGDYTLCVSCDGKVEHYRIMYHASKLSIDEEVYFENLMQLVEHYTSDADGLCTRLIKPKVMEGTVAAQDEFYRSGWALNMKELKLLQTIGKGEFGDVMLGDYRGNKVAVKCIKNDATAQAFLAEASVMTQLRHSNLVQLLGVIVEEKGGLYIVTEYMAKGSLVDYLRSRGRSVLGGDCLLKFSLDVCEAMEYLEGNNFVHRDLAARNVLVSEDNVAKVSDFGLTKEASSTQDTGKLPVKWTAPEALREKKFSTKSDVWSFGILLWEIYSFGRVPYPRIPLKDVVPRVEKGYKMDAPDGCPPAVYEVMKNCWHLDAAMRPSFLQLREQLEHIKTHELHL
Epidermal growth factor receptor (Homo sapiens), P00533 [T790M], sequence (P00533 whole entry T790M): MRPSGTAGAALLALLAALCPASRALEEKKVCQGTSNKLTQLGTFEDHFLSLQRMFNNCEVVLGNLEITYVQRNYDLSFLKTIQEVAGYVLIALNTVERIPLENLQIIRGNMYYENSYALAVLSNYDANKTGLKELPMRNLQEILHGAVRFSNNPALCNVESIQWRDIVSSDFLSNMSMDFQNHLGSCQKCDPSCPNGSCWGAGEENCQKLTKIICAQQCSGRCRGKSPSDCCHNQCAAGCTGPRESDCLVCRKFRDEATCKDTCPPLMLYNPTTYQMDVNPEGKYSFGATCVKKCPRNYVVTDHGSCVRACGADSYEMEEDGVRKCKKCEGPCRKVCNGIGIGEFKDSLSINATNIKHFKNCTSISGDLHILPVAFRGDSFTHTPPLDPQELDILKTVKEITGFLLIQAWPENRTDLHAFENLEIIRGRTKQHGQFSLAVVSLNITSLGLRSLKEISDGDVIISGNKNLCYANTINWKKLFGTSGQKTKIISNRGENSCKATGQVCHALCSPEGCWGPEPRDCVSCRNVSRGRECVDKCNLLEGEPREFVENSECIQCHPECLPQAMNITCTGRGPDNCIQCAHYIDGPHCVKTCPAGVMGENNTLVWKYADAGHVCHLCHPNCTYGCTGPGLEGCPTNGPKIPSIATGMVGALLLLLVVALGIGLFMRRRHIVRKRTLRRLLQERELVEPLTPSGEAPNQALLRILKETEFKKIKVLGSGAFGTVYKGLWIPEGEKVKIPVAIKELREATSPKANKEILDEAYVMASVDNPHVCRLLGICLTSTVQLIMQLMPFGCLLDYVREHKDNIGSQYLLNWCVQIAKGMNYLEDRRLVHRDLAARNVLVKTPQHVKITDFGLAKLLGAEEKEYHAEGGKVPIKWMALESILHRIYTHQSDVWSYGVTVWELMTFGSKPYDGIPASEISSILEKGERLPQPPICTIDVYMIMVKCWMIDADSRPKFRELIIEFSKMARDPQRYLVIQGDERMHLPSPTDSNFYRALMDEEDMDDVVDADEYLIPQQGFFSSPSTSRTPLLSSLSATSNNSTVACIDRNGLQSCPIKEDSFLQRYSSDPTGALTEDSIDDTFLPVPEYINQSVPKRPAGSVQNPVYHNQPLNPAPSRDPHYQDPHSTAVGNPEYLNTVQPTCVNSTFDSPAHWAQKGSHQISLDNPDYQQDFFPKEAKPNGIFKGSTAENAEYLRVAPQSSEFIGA
Epidermal growth factor receptor (Homo sapiens), sequence (P00533 whole entry): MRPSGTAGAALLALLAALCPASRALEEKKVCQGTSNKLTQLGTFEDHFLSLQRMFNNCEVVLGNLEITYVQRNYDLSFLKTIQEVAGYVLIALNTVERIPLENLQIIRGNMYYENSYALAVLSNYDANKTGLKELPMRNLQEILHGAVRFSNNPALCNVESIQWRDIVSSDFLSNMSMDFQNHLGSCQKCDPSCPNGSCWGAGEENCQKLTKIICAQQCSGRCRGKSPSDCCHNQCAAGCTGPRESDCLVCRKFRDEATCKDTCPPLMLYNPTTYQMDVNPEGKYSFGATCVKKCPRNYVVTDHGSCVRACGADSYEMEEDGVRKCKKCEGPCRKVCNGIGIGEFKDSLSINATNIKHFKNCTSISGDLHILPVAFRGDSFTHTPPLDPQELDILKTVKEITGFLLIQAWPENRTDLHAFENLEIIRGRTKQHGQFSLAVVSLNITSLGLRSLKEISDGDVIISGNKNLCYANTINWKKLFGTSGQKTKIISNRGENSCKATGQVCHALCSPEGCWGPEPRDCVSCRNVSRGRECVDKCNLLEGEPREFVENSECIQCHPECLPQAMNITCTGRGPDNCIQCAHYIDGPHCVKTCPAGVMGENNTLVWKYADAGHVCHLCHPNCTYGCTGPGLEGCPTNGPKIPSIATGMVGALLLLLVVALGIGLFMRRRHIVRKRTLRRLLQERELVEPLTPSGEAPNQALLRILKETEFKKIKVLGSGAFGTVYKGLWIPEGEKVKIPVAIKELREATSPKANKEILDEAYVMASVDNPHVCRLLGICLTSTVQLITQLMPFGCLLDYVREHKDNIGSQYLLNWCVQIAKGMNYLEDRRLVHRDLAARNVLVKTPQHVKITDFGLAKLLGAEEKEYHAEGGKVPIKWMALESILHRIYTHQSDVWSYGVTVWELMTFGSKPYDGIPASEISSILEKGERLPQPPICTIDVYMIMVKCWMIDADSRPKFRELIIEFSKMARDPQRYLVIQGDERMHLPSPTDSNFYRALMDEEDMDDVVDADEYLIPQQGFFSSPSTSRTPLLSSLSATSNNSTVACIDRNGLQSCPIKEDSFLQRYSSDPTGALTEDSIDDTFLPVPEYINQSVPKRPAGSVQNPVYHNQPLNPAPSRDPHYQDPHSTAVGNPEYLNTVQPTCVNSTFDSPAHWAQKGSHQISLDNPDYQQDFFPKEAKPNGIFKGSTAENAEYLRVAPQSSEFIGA
Epidermal growth factor receptor (Homo sapiens), P00533 [L861Q], sequence (P00533 whole entry L861Q): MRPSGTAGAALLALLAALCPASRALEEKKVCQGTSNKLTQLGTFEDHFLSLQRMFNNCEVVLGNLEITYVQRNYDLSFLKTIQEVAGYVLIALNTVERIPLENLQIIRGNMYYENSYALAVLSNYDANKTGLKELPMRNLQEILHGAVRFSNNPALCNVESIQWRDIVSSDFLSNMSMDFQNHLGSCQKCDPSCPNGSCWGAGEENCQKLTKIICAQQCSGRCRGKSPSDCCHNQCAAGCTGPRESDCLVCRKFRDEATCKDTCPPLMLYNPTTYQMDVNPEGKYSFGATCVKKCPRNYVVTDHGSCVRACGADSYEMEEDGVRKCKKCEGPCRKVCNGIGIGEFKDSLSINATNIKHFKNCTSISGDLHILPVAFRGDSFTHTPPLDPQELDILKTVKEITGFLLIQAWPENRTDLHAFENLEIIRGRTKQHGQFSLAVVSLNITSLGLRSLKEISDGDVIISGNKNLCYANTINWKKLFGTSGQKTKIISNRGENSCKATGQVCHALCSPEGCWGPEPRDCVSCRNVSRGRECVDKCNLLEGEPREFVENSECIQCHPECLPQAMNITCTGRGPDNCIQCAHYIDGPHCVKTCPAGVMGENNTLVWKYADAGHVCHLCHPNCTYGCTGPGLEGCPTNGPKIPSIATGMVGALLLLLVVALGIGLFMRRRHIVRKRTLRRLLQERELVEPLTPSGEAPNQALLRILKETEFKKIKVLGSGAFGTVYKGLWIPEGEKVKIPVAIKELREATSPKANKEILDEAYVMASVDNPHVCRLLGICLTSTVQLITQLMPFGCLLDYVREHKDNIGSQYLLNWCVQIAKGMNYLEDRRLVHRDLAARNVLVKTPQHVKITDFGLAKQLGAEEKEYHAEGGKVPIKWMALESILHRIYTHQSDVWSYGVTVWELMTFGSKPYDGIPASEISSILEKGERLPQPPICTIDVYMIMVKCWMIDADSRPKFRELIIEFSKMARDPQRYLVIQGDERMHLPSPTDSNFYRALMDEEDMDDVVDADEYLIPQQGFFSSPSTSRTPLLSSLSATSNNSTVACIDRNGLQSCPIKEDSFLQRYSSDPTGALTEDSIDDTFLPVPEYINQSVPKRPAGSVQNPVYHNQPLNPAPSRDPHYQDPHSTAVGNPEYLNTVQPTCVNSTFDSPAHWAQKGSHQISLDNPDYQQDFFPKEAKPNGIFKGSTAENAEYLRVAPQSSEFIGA

As to `COc1ccc2cc(-c3c(-c4ccncc4)nc(-c4ccc([S+](C)[O-])cc4)n3C)ccc2c1` (stereo not drawn), the inhibition was -2.89% in assay [1]; 1.35% in [2]; 3.95% in assay [3]; 6.79% in assay [4]; 3.4% in assay [5]; 2.1% in assay [6]. In addition, the inhibition in assay [7] was 0.76%; in [8] it was 1.88%; in [9], 1.02%; in assay [10], -0.14%.

As for `NC(=O)c1ccc(-c2nc(-c3ccccn3)c(-c3ccc4c(c3)OCO4)[nH]2)cc1`, the inhibition in assay [1] is 6.81%; in [2] it was 2.6%; in assay [3], 4.42%; in [4] it was 2.11%; in assay [5], 4.7%; in assay [6] it was 4.74%. In addition, the inhibition in assay [7] is 3.79%; in assay [8], 2.1%; in [9], 2.01%; in assay [10], -0.51%.

Regarding `CS(=O)(=O)Nc1ccc(N/C=C2\C(=O)Nc3ccccc32)cc1`, the inhibition in assay [1] is -6.43%; in assay [2], 0.64%; in assay [3], 0.83%; in [4] it was 0.27%; in [5], 1.45%; in assay [6] it was -0.02%. The inhibition in assay [7] was -5.94%; in [8] it was 0.35%; in assay [9], -1.41%; in assay [10], -1.68%.

On to `COc1cc2ncn(-c3cc(OCc4ccccc4C(F)(F)F)c(C(N)=O)s3)c2cc1OC`, for which the inhibition was found to be 9.28% in assay [1]; 7.36% in assay [2]; 7.43% in [3]; 3.5% in assay [5]; 2.54% in [6]; 13.5% in [7]. The results for the inhibition in [8], in [9] and in assay [10] were 3.75%, 4.35% and 2%, respectively.

Consider `CCn1c(-c2nonc2N)nc2c(C#CC(C)(C)O)nc(OC[C@@H](N)c3ccccc3)cc21`, for which the inhibition was -2.13% in assay [1]; 4.51% in assay [2]; 12.2% in [3]; 0.44% in [4]; 3.81% in assay [5]; -1.04% in assay [6]. For the same molecule, the inhibition in assay [7] was -2.49%; in assay [8], -1.53%; in assay [9], -1.51%; in assay [10], -1.77%.

For the molecule `Cc1cc(O)cc(C)c1/C=C/c1cncc(-c2nn[nH]n2)c1`, the inhibition in assay [1] was 43.4%; in [2] it was 1.73%; in [3], 6.08%; in assay [4], -1.53%; in [5], 15.8%; in assay [6], 10.4%. The inhibition worked out at 56.9% in assay [7], 3.95% in assay [8], 21.2% in assay [9] and 2.17% in assay [10].

Turning to `COc1ccc(-c2ccncc2)cc1C(N)=O`, the inhibition was 2.12% in assay [1]; 2.19% in [2]; 2.53% in assay [3]; 4.47% in assay [4]; 4.86% in assay [5]; 5.16% in assay [6]. Moreover, the inhibition in assay [7] was 4.73%; in assay [8], 4.48%; in assay [9], 6.9%; in assay [10], 0.43%.

In the case of `Cc1nn(C)c2cc(N(C)c3ccnc(Nc4cccc(S(N)(=O)=O)c4)n3)ccc12`, the inhibition in assay [1] was 22.4%; in assay [2] it was -2.88%; in [4], 5.33%; in assay [5], 13.9%; in assay [6], 1.02%; in assay [7], 16%. For the same molecule, the results for the inhibition in assay [8], in assay [9] and in [10] were 2.56%, 9.38% and 1.34%, respectively.

Consider `COc1cccc(-n2ncc3c(N/N=C/c4cccc(F)c4)ncnc32)c1`, for which the inhibition in assay [1] came to 4.81%; in [2], 1.22%; in assay [3], 2.49%; in [4], 0.53%; in assay [5], 8.49%; in [6] it was 6.62%. In addition, the inhibition in assay [7] was 37.9%; in assay [8], 2.52%; in assay [9], 7.42%; in assay [10], -0.78%.

For `CCN1CCC(CC(=O)Nc2n[nH]c3nc(-c4cccs4)c(Br)cc23)CC1`, the inhibition was -4.84% in [1]; -0.58% in assay [2]; 0.03% in assay [3]; 1.1% in assay [4]; 3.65% in assay [5]; 0.06% in [6]. Further, the inhibition was 3.28% in assay [7], -0.27% in assay [8], 1.14% in [9] and -1.65% in [10].

For the molecule `CCn1c(-c2nonc2N)nc2ccncc21`, the inhibition is -5.08% in assay [1]; 0.25% in assay [2]; 0.08% in assay [3]; 0.86% in assay [4]; 2.64% in assay [5]; -3.87% in assay [6]. Also, the inhibition is -4.06% in assay [7], 0.79% in [8], -0.98% in assay [9] and -0.65% in assay [10].

Turning to `COc1ccc(-c2coc3ncnc(N)c23)cc1`, the inhibition in [1] was 0.88%; in assay [2] it was 2.79%; in assay [3] it was 2.69%; in [4] it was -0.38%; in assay [5], 2.37%; in assay [6], 1.46%. For the same molecule, the inhibition was 1.48% in assay [7], 1.51% in assay [8], -0.75% in [9] and 1.2% in assay [10].

As for `Cc1ccc(NC(=O)c2ccnc(N3CCCC3)c2)cc1-c1ccc(C(=O)NCC2CC2)cc1`, the inhibition is -0.29% in assay [1]; 3.77% in [2]; 22.6% in [3]; -4.33% in assay [4]; -3.35% in [5]; -1.08% in assay [6]. Besides, the inhibition in [7] was -0.58%; in [8] it was 2.11%; in [9] it was -3.41%; in assay [10], 1.68%.

`CC(C)=Cc1cccc2c1/C(=N/Nc1ccc(S(N)(=O)=O)cc1)C(=O)N2`: the inhibition in [1] stood at 1.41%; in assay [2] it was 0.85%; in assay [3], 7.39%; in [4] it was 2.03%; in assay [5], 5.14%; in assay [6] it was 1.48%. The inhibition in assay [7] was 9.14%; in assay [8], 1.19%; in assay [9] it was 3.55%; in assay [10] it was 1.38%.

For `O=C(Nc1n[nH]c2nc(-c3ccco3)c(Br)cc12)C1CC1`, the inhibition is 4.14% in [1]; 0.37% in [2]; 2.85% in [3]; 2.5% in assay [4]; 5.12% in assay [5]; 3.62% in assay [6]. Also, the inhibition in assay [7] came out at 0.54%; in [8] it was 0.96%; in [9], 1.89%; in [10], 1.4%.

Take `[O-][S+]1CCN(Cc2ccc(-c3ccc4ncnc(Nc5ccc(OCc6ccccc6)c(F)c5)c4c3)o2)CC1`: the inhibition in [1] was -3.52%; in assay [2], 0.34%; in assay [3], 0.62%; in assay [4], 84.1%; in [5], 90.7%; in [6] it was 42.6%. For the same molecule, the inhibition stood at 84.9% in assay [7], 39.7% in [8], 68.6% in assay [9] and 4.05% in assay [10].
